Screening data as filed in PubChem BioAssay.
DT40 TDP1 CPT – qHTS for Inhibitors of human tyrosyl-DNA phosphodiesterase 1 (TDP1): qHTS in cells in presence of CPT; chicken DT40 Tdp1-/-;hTDP1 cells + 20 nM CPT, ATP luminescence, 48 h; Potency, µM (doses to about 46.2 µM), for inactives: at the top dose activity change, negative = growth inhibition, usual class: inhibitors; 420,000 compounds, 12% hits; AID 686979, 2013; also: nearly all actives have a fitted effect of over 55% in size
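Cell growth measured by CellTiter-Glo luminescence after a minimum 48 h, 37 C compound exposure with 20 nM CPT in Tdp1-knockout DT40 cells stably expressing hTDP1, seeded 400/well; qHTS titration format.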
VP16 counter – VP16 counterscreen qHTS for inhibitors of ROR gamma transcriptional activity. Drosophila S2 Gal4-VP16 UAS-luciferase, luminescence, 20 h. Potency, µM (top dose mostly 53.6 µM), for inactives: at the highest dose activity, negative = inhibition, usual class: inhibitors. 310,000 compounds, 3.5% hits;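 also: Gal4-VP16 expression switched on by copper sulfate through the metallothionein promoter; nearly all actives have a fitted effect of over 50% in size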
TDP1 block – qHTS Assay for Inhibitors of Tyrosyl-DNA Phosphodiesterase (TDP1) | Tyrosyl-DNA phosphodiesterase 1 (Homo sapiens), Q9NUW8 | recombinant TDP1, AlphaScreen DNA substrate cleavage | 350,000 compounds, 0.28% hits | AID 485290, 2010 | Potency, µM (titrated, usually from 130 µM), for the others: at the highest dose activity change, negative = inhibition, usual class: inhibitors; also: nearly all actives have a fitted effect of over 40% in size
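Recombinant E. coli-expressed Tdp1 (1 nM) preincubated with compound 15 min at RT, then 5'-biotin/3'-phosphotyrosine-FITC DNA substrate (15 nM) added for 5 min. AlphaScreen beads (10 ug/ml) added, 10 min RT; tyrosine-FITC cleavage read as signal loss.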
RORg inh – qHTS for inhibitors of ROR gamma transcriptional activity | Drosophila S2 Gal4-RORgamma UAS-luciferase reporter, 20 h | Nuclear receptor ROR-gamma (Mus musculus), P51450 | Potency, µM (titrated, usually from 53.6 µM), without a hit: at the top dose activity change, negative = inhibition, actives largely listed as inhibitors | AID 2551, 2010 | 310,000 compounds, 5.4% hits; also: nearly all actives have a fitted effect of over 60% in size
Target sequence (P51450 whole entry, looked up, the tested form may be a part): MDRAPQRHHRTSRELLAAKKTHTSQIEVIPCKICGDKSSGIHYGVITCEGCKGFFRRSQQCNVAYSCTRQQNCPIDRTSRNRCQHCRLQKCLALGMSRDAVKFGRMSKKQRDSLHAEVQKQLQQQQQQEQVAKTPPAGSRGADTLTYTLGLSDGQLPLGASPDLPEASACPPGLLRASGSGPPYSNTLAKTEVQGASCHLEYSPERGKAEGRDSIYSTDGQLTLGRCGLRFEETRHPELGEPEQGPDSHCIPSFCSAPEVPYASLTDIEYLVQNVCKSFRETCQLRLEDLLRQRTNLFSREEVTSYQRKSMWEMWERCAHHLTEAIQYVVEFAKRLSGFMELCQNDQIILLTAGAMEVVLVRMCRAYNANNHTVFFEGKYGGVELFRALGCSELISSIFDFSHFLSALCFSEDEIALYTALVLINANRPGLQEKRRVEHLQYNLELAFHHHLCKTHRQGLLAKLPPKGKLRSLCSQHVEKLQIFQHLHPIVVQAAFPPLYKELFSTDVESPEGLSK
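Using a luciferase readout, inhibitors were identified by reduced reporter activity in Drosophila cells coexpressing a copper-inducible Gal4–ROR gamma fusion and UAS-driven Photinus luciferase, incubated 20 hr after 700 uM copper sulfate.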
TDP1 cell noCPT – qHTS for Inhibitors of human tyrosyl-DNA phosphodiesterase 1 (TDP1): qHTS in cells in absence of CPT | DT40 Tdp1-/- hTDP1 cells, no CPT, ATP luminescence, 48 h | Potency, µM (highest dose often 46.2 µM), for the others: at the top dose activity change, negative = growth inhibition, usual class: inhibitors | 420,000 compounds, 15% hits; also: nearly all actives have a fitted effect of over 55% in size
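Seeded 400 DT40-hTDP1 cells/well (vehicle DMSO, no 20 nM CPT); pinned compounds; ≥48 hr at 37 °C; CellTiter-Glo luminescence as viability measure.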
* marks the source's active call; other numbers are inactive results; ? = inconclusive; nt = no result given; [ ] = remark or other dose. An excerpt weighted towards active compounds, which were near 19% of everything screened. Calls follow the shape of the dose curve; as a rule, active = well fitted curve in the direction sought with a large enough effect; inconclusive = small, poorly fitted or top-dose-only effect, or another doubt; inactive = no such curve, though single readings can be large; an effect the other way counts as inactive or inconclusive. % is scaled to controls: 0 for no effect and ±100 for the full control effect; potency is read from the fitted curve at half-maximal effect.

SMILES | DT40 TDP1 CPT | VP16 counter | TDP1 block | RORg inh | TDP1 cell noCPT
O=C(Nc1ncccc1O)c1ccc2c(c1)OCCO2 | 23µM* | nt | 1% | nt | 15µM*
CC(C)c1ccc(Nc2ncc3c(n2)CCN(C(=O)NC2CCCCC2)C3)cc1 | -25% | nt | nt | nt | ?
S=C(Nc1ccc(Cl)cc1)N1CCCC1 | -7% | 8% | 0% | -45% | 1%
COc1cc(C(=O)C(=O)c2cc(OC)c(O)c(OC)c2)cc(OC)c1O | -5% | -10% | 0% | -17% | -4%
CCCN(CCC)c1ncnc2c1cnn2-c1ccc(OC)cc1 | ? | ? | 0% | -2% | ?
CN(C)C(=O)C1C2NC(=S)N(c3ccc(Cl)cc3)C1(C)Oc1ccc(Cl)cc12 (stereo not drawn) | ? | ? | 10% | 10µM* | ?
CC(C)c1ccc(N(CC(=O)NCCCN2CCOCC2)S(=O)(=O)c2ccccc2)cc1 | 18µM* | nt | 0% | nt | 26µM*
CCOc1ccc(N2C(=O)CC(N3CCN(c4ccc([N+](=O)[O-])cc4)CC3)C2=O)cc1 (stereo not drawn) | ? | ? | nt | 28% | ?
CCCCn1c(=NC(=O)c2ccc3c(c2)OCO3)c(C#N)cc2c(=O)n3cccc(C)c3nc21 | 7.3µM* | -9% | -3% | -26% | 9.2µM*
COc1cc2c(NC3CCN(C)CC3)nc(N3CCN(C)CC3)nc2cc1OCCOCCN(C)C | -15% | nt | nt | nt | -9%
CCOC(=O)c1[nH]c2ccccc2c1NC(=S)Nc1ccccc1C | -19% | 16% | 7% | -41% | ?
CCN(CC(=O)Nc1ccc(NC(C)=O)cc1)C(=O)COc1ccccc1-c1ccccc1 | -21% | nt | 0%[56.1 µM] | nt | -11%
COc1cccc(OC)c1C(=O)Nc1cccc(C(C)=O)c1 | 7% | -16% | 3% | -39% | -2%
COc1ccc(N(CC(=O)N2CCN(C)CC2)S(=O)(=O)c2ccccc2)cc1OC | -9% | -2% | -4% | -11% | -3%
CCCCN=C1CC(C)(C)CC(=O)/C1=C(/O)CCCN1C(=O)c2ccccc2C1=O | -26% | -4% | -4% | 22% | ?
CC1CCN(CCOCCOc2ccc(Cl)cc2Br)CC1 | 13µM* | 1% | -3% | 38% | 21µM*
COc1ccc2c(c1)-c1c(ssc1=S)C(C)(C)N2C(=O)CSC1=NCCS1 | ? | -5%[0.365 µM] | 8% | ? | 23µM*
O=C(c1cccnc1)N1CCN(c2ccc(Cl)cc2)CC1 | ? | -9% | 6% | 32% | ?
Cc1occc1-c1nnc(SCC(=O)c2ccc(F)cc2)n1Cc1ccco1 | ? | 20% | 10% | 16% | ?
COc1ccccc1N1CC(C(=O)Nc2cc(C(F)(F)F)ccc2N2CCCC2)CC1=O (stereo not drawn) | -11% | nt | 0% | nt | -30%
Cc1ccc(NC(=S)Nc2ccc(F)cc2)cc1C | ? | 7.1µM* | 3% | 7.1µM* | ?
CC(=O)N1c2ccccc2Oc2cc3ccccc3cc21 | 7% | 16% | 3% | ? | -7%
O=C(CSc1nc(-c2ccc(F)cc2)[nH]c1-c1ccc(F)cc1)Nc1ccc2c(c1)OCCO2 | 10µM* | nt | 0%[12.3 µM] | nt | 10µM*
Cc1ccc(N=C2NC(=O)/C(=C/c3cccnc3)S2)cc1C | -16% | 6% | 0% | 9% | -21%
Cc1nc(N2CCCC2)c2c(C(=O)N3CCN(c4ccc(F)cc4)CC3)c(C)oc2n1 | -14% | nt | 2% | nt | -21%
SMILES | DT40 TDP1 CPT | VP16 counter | TDP1 block | RORg inh | TDP1 cell noCPT
COc1ccccc1/C=C1\SC(=S)N(CCC(=O)NCCc2ccc(O)cc2)C1=O | ? | -13% | 3% | 2% | 16µM*
CN(C)c1ncccc1-c1nc2ccccc2s1 | -9% | -5% | -9% | -16% | -22%
Clc1nc(NCc2cccs2)c2[nH]cnc2n1 | 13µM* | nt | 1% | nt | 11µM*
COc1cc(NC(=O)Nc2nc(C(N)C3CCCCC3)cs2)cc(OC)c1OC (stereo not drawn) | 16µM* | nt | nt | nt | 23µM*
Cc1cccc(CN(CC(=O)N/N=C/c2ccco2)S(=O)(=O)c2ccc(Cl)cc2)c1 | ? | -25% | 0% | -34% | ?
Cc1ccc2nc(-c3cccs3)c(Nc3ccccc3)n2c1 | ? | nt | 1% | nt | ?
CSC(=S)N/N=C/c1ccc(N(C)C)cc1 | 4.6µM* | 2µM* | 6% | 0.25µM* | 5.2µM*
COC(=O)c1sccc1NC(=O)Nc1ccc(OC)cc1 | -3% | ? | 1%[56.1 µM] | -6% | 8%
CCN(CC)C(=O)CSc1ncnc2c1cnn2Cc1ccccc1 | -28% | 1% | 4% | 5% | 12µM*
CCc1c(C)c2ccc(O)c(CN3CCN(c4ccc(F)cc4)CC3)c2oc1=O | 21µM* | nt | 6% | nt | ?
c1ccc(C(Cc2nc(-c3ccccn3)no2)c2ccccc2)cc1 | ? | ? | 8% | ? | 16µM*
COc1cc(C2C(C(=O)OC(C)C)=C(C)Nc3ncnn32)cc(OC)c1OC (stereo not drawn) | -9% | 8% | 3% | -5% | -24%
CCc1c2c(nc3ccc4c(c13)OCCO4)-c1nc3ccccc3c(=O)n1C2 | nt | 13µM* | 3% | 2.5µM* | nt
COc1cccc(CC2(CO)CCN(C(=O)NC3CCCCC3)CC2)c1 | 23µM* | -1% | -4% | 4% | -28%
COc1cc(OC)nc(Oc2ccccc2C(=O)Oc2ccccc2Cl)n1 | -15% | -1% | 0% | -15% | -17%
CCOC(=O)N1CCC(NC(=O)Cn2ncc3c4ccccc4n(C)c3c2=O)CC1 | -24% | -2% | 2% | -10% | -19%
CCN(CC)Cc1ccccc1CNC(=O)c1cccc(S(=O)(=O)Nc2ccc3c(c2)OCO3)c1 | ? | nt | 5% | nt | -19%
O=c1c([N+](=O)[O-])c(NC2CCCCC2)c2ccccc2n1-c1ccccc1 | 16µM* | -9% | 0% | 31% | ?
COc1cc(/C=N/O)ccc1OCc1ccc(C(=O)O)cc1 | -28% | 4µM* | 0% | 1µM* | -26%
CCCNC(=O)Cc1ccsc1 | -9% | -1% | 1%[56.1 µM] | -9% | -3%
